Bioassay records as filed in PubChem.
TGFb SMAD3 inh: blocks TGF-b signaling | HepG2 CAGA-GFP TGF-b/SMAD3 reporter, GFP fluorescence, 18 h; TGF-beta stimulated, 500 pg/mL final | Potency, µM (titrated, usually from 46.1 µM), for the others: at the top dose activity, negative = inhibition, most hits filed as inhibitors | 410,000 tested, 1.2% active | AID 588855; note: potency is the fitted concentration of half-maximal effect; % is set by controls: 0 for no effect and ±100 for the full control effect; nearly all actives have a fitted effect of over 65% in size
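Smad-responsive CAGA-GFP expression was quantified in HEPG2 cells exposed to compounds and 500 pg/mL final TGF-beta for 18 h at 37 degrees C; unstimulated wells defined full inhibition.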
IL1B secr inh: inhibitors of inflammasome signaling (IL-1 beta secretion); THP-1 LPS/ATP IL-1B secretion, AlphaLISA, 16 h; active compounds read low; activity change, % at 57.5 µM; 360,000 tested, 4.7% active; in the data active = activity change below about -50%; inconclusive = mostly about -30% to -49%; note: % is set by controls: 0 for no effect and ±100 for the full control effect
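THP-1 cells pretreated 1 hr with compounds (up to 57.5 uM final), then stimulated with LPS (250 ng/mL final) plus ATP (1.25 mM final); secreted IL-1B measured by AlphaLISA after 16 hr, decreased signal indicating inhibition.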
TDP1 cell noCPT: qHTS for Inhibitors of human tyrosyl-DNA phosphodiesterase 1 (TDP1): qHTS in cells in absence of CPT | DT40 Tdp1-/- hTDP1 cells, no CPT, ATP luminescence, 48 h | Potency, µM (highest dose often 46.2 µM), without a hit: at the highest dose activity change, negative = growth inhibition, actives largely listed as inhibitors | 420,000 tested, 15% active; note: potency is the fitted concentration of half-maximal effect; % is set by controls: 0 for no effect and ±100 for the full control effect; nearly all actives have a fitted effect of over 55% in size
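A cellular qHTS used chicken DT40 cells lacking endogenous Tdp1 but carrying stably transfected human TDP1. Compounds were applied without camptothecin, and cell growth kinetics were judged by ATP-dependent luminescence after ≥48 hr.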
HepG2 tox: kills HepG2 cells in TGF-b inhibitor counter-screen | HepG2 CAGA-GFP viability, ATP luminescence, 18 h | Potency, µM (highest dose often 46.1 µM), for the others: at the highest dose activity change, negative = cytotoxicity, hits mostly cytotoxic | 410,000 tested, 0.76% active | AID 588856; note: potency is the fitted concentration of half-maximal effect
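CellTiter-Glo luminescence gave cytotoxicity after 18 hours at 37 degrees C. The cells were HepG2 CAGA-GFP in 1% FBS DMEM, stimulated with 500 pg/mL TGF-beta after compound addition. %Activity was normalised to no-cell wells (complete cell-killing) and DMSO (no toxicity), and curves were fitted and classified.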
TDP1 block: blocks human tyrosyl-DNA phosphodiesterase 1; recombinant TDP1, AlphaScreen DNA substrate cleavage; Q9NUW8; Potency, µM (doses to about 130 µM), inactives show top-dose activity change, negative = inhibition, hits mostly inhibitors; 350,000 tested, 0.28% active; note: potency is the fitted concentration of half-maximal effect; % is set by controls: 0 for no effect and ±100 for the full control effect; nearly all actives have a fitted effect of over 40% in size
Target sequence (Q9NUW8 whole entry, looked up): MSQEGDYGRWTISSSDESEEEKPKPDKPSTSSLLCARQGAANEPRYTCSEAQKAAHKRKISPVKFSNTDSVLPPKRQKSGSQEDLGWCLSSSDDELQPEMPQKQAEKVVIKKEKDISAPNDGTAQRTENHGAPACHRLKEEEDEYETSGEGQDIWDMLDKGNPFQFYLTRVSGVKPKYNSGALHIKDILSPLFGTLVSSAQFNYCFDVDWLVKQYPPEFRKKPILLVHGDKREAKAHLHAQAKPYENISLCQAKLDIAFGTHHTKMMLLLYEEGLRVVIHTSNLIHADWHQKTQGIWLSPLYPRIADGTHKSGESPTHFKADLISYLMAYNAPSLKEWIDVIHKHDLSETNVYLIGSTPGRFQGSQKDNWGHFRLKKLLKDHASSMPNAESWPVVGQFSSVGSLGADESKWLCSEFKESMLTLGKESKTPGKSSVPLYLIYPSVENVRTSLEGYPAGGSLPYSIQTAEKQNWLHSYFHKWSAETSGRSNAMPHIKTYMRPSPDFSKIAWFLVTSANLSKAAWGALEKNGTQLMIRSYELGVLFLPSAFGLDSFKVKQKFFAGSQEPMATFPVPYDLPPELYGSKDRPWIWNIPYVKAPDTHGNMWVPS
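E. coli-derived human Tdp1, 1 nM final. Cpd preinc 15 min RT; substrate 15 nM final, 5 min RT; AS bead mix 10 ug/ml final, 10 min RT. Signal loss = tyrosine-FITC cleavage. No-enzyme wells = max signal.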
TDP1 cell CPT: DT40-hTDP1 cell growth loss with CPT | chicken DT40 Tdp1-/-;hTDP1 cells + 20 nM CPT, ATP luminescence, 48 h | Potency, µM (titrated, usually from 46.2 µM), inactives show at the top dose activity change, negative = growth inhibition, most hits filed as inhibitors | 420,000 tested, 12% active | AID 686979; note: potency is the fitted concentration of half-maximal effect; % is set by controls: 0 for no effect and ±100 for the full control effect; nearly all actives have a fitted effect of over 55% in size
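Cell growth measured by CellTiter-Glo luminescence after a minimum 48 h, 37 C compound exposure with 20 nM CPT in Tdp1-knockout DT40 cells stably expressing hTDP1, seeded 400/well; qHTS titration format.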
An asterisk follows results filed as active; u = inconclusive; x = no result shown; [ ] = another dose, or the depositor's remark. This is a sample that favours compounds with a hit; in the whole collection about 19% have one here. Unless noted, calls come from the whole dose curve; as a rule, active = well fitted curve in the direction sought with a large enough effect; inconclusive = small, poorly fitted or top-dose-only effect, or another doubt; inactive = no such curve, though single readings can be large; an effect the other way counts as inactive or inconclusive.

SMILES	TGFb SMAD3 inh	IL1B secr inh	TDP1 cell noCPT	HepG2 tox	TDP1 block	TDP1 cell CPT
Cc1cccc(-n2c3nc(=O)[nH]c(=O)c-3cc3c(Cl)cccc32)c1C	u	x	0.58µM*	-2%	-4%[12.3 µM]	0.82µM*
Cc1cccc(NC(=O)CSc2nnc3c4ccccc4n(C)c3n2)c1	-7%	x	-18%	-6%	x	-11%
CCc1ccc(N(CC)C(=O)Cn2cnc3sc(C)c(S(=O)(=O)N4CCN(c5ncccn5)CC4)c3c2=O)cc1	-2%	x	5%	-5%	-3%	5%
O=C(CN1C(=O)NC2(CCCCC2)C1=O)Nc1cc(C(F)(F)F)ccc1N1CCCCC1	-7%	14	u	-11%	2%	u
CCc1nnc(NC(=O)c2ccc(S(=O)(=O)N(C)c3ccccc3)cc2)o1	-11%	34	4.6µM*	3%	10%	12µM*
COc1ccccc1-c1cnnc(N/N=C/c2ccc(-c3cccc(Br)c3)o2)n1	-10%	-22	23µM*	-2%	9%	15µM*
Cc1cccc2c(=O)[nH]c3c(-c4nc(-c5ccc(Cl)cc5)cs4)c(O)cn3c12	4%	x	7.1µM*	-27%	x	4µM*
Cc1ccccc1OCC(O)CNC1CCCC1 (centres undefined)	5%	11	-6%	6%	x	-1%
Cc1ccc2nc(NC(=O)C3CCCN(S(=O)(=O)c4cccnc4)C3)sc2c1 (centres undefined)	-17%	-12	16µM*	-17%	7%	23µM*
COc1ccc(OC)c(NC(=O)c2ccc(-c3nc(COc4ccccc4)c(C)o3)cc2)c1	-10%	x	13µM*	-22%	0%	u
Cc1cccc(NC(=O)c2cccc3c2-c2ccccc2C3=O)n1	17%	5	16µM*	-3%	-8%	u
COc1cccc(CNC(=O)C2CCN(S(=O)(=O)c3cn(C)cn3)CC2)c1	-3%	x	-5%	-5%	-1%	1%
NC(N)=NCCC[C@@H](N)C(=O)NCC(=O)N[C@@H](CC(=O)O)C(=O)N[C@@H](Cc1c[nH]c2ccccc12)C(=O)O	x	x	x	x	15%	x
O=C(CCCn1c(=O)oc2ccccc21)NNC(=O)COc1ccc(F)cc1	3%	0	1%	2%	0%	-6%
O=C(O)c1ccc(Cl)cc1Cl	x	x	x	x	4%	x
O=C(Nc1nc(-c2ccccc2)cs1)c1cccnc1	-9%	-19	u	1%	5%	u
COc1ccc(C(=O)c2coc3ccc(O)c(CN4CCCCC4)c23)cc1	5%	-11	u	-64%	7%	u
Cc1cccc(-n2c(N)c(-c3nc4ccccc4n3C)c3nc4ccccc4nc32)c1	6%	19	u	13%	5%	u
Cc1ccc(N2CCN(S(=O)(=O)c3ccc(F)c(C(=O)Nc4ccc(Cl)cc4Cl)c3)CC2C)cc1 (centres undefined)	9%	x	u	-4%	5%	u
COc1ccc(-n2ccnc2SCC(=O)Nc2ccc(F)cc2F)cc1	4%	x	-27%	-25%	11%	u
Cc1ccc(NC(=O)Cn2ncn3c(cc4ccccc43)c2=O)cc1C	-9%	x	u	-21%	-4%	u
CCOC(=O)c1cc(-c2ccccc2)n(CCC(=O)Nc2ccc(Cl)c(C(F)(F)F)c2)c1C	3.5µM*	x	4.6µM*	11µM*	1%	3.7µM*
Cc1ccc2c(c1)C(c1ccccc1)N(C(=O)c1ccc(S(=O)(=O)N3CCCCC3)cc1)CC(=O)N2 (centres undefined)	-20%	x	u	-14%	-2%[12.3 µM]	u
CCCCSc1nnc2c(n1)OC(c1ccc(Br)s1)N(C(C)=O)c1ccccc1-2 (centres undefined)	u	x	u	-19%	x	u
CCOP(=O)(c1ccccc1)c1nc(-c2ccccc2C)oc1NCc1ccccc1 (centres undefined)	-7%	15	23µM*	5%	x	u
SMILES	TGFb SMAD3 inh	IL1B secr inh	TDP1 cell noCPT	HepG2 tox	TDP1 block	TDP1 cell CPT
CCOc1ncccc1C(=O)N1CCN(S(=O)(=O)c2ccc3ccccc3c2)CC1	u	-3	u	-16%	1%	23µM*
COc1ccc(C2/C=C\CN(C(=O)Nc3ccccc3-c3ccccc3)CC(=O)N2Cc2ccc(F)cc2)cc1 (centres undefined)	u	-22	u	-19%	11%	23µM*
O=C(Nc1cccc(S(=O)(=O)N2CCOCC2)c1)c1ccc2ccccc2n1	21%	-16	u	18%	1%	u
COC(=O)CC1=COC(O)C2C(CO)=CC[C@@H]12 (some centres undefined)	x	x	x	x	3%[21 µM]	x
C=CC(=O)N1C/C=C\C(c2ccc(OC)cc2)N(Cc2ccc(F)cc2)C(=O)C1 (centres undefined)	-19%	-61*	-21%	14%	7%	u
O=C(NCc1ccccc1F)c1cc2ccccn2n1	21%	x	u	-6%	3%	-17%
COC(=O)c1c(-c2ccc(Cl)cc2)noc1N1CCN(c2ccc(F)cc2)CC1	4%	x	21µM*	8%	5%	21µM*
N/C(=N\OC(=O)c1ccccc1)C(Cc1ccccc1)C(=O)NOC(=O)c1ccccc1 (centres undefined)	u	-89*	2.6µM*	-75%	x	2.9µM*
Cc1ccc(NC(=O)Cn2ncc(Cl)c(Cl)c2=O)cc1S(=O)(=O)N1CCCCC1	u	-75*	3.3µM*	-41%	-1%	7.3µM*
CN(Cc1ccccc1)C(=O)COc1cc(Cl)ccc1Cl	3%	u	-4%	5%	x	-18%
CCCCN(C(=O)CCn1c(=O)oc2ccccc21)c1ccccc1	0%	-5	u	-8%	0%	18µM*
Cc1cnn(CCC(=O)NNC(=S)Nc2ccccc2)c1	u	10	18µM*	12%	9%	11µM*
COc1ccn(C2CCCCO2)c(=O)n1 (centres undefined)	-7%	-10	2%	9%	x	-13%
Cc1ccc(N(CC(=O)NCc2ccccc2)C(=O)CCC(=O)Nc2ccccn2)cc1C	-19%	-11	-24%	-1%	8%	8%
CCOc1ccc(C(=O)NCC(=O)N2CCN(C/C=C/c3ccccc3)CC2)cc1OCC	-6%	4	16µM*	-18%	x	u
Cc1cccc(-c2nc3c4ccccc4nc(NCc4ccccc4Cl)n3n2)c1	3%	x	-15%	0%	-1%	1%
Cc1cc(C)c(OCCCCN(C)Cc2ccccc2)c(C)c1	u	-2	23µM*	-50%	x	u
O=S(=O)(N=C(NS(=O)(=O)c1ccc(Cl)cc1)c1ccccc1)c1ccc(Cl)cc1	15%	5	0%	2%	4%	16%
Cc1cccc(N2CCN(C(=O)CCCn3c(=O)[nH]c4ccsc4c3=O)CC2C)c1 (centres undefined)	2%	-20	26µM*	-2%	5%	-14%
